This note sets out measurements from PubChem BioAssay.

In test [1] the test system is Aerobactin synthetase IucA (Klebsiella pneumoniae). Put plainly: inhibition of K. pneumoniae IucA enzyme – biochemical, Tocris library, absorbance (AID 1345561; call rule not given here;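 also: 100% = enzyme without compound and 0% = no enzyme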). Particulars: purified IucA enzyme assay, absorbance (OD) read-out; stronger effect = lower value;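 tested at 8 µM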.
The nature of test [2]: viability loss with induced miR-34 in A549 – imaging, A549 dox-inducible miR-34, nuclei and caspase counts, primary screen (AID 1347080). As to conditions: A549 miR-34 inducible, Hoechst nuclei count, 48 h.
Test [3] in a line: galactose survival enhancers in mitochondrial complex I cybrids – cell-based, galactose medium, ATP luminescence, primary screen (AID 1645843;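 active = z-score of at least 1.8 in each of two replicates, scored against plate mean and spread of sample wells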;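 also: positive z means more ATP and so rescue of galactose-driven cybrid death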). Particulars: complex I mutant cybrid cells, 72 h, stronger effect = higher value.
A short description of test [4]: P. berghei load reduction in hepatocytes – cell-based, HepG2, luciferase luminescence, HepG2 viability, primary screen (AID 624349; in the data active = parasite load remaining mostly below about 12%, no sharp cut-off; inactive = mostly above about 10%;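 also: 100% = mean of DMSO negative control wells on the same plate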). As to conditions: P. berghei liver stage in HepG2, luciferase luminescence, concentration not given here; parasite load remaining: stronger effect = lower value; viability: measured here: HepG2 viability without parasites.
The nature of test [5]: compounds altering viability of human ES cells (AID 493140; call rule not given here;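 also: cells exposed to compounds for four days before counting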). As to conditions: human embryonic stem cell survival screen; stronger effect = higher value.
Test [6] in a line: compounds altering circadian rhythm period length – cell-based, LOPAC library, luminescence reporter (AID 2774; call rule not given here;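 also: values are relative to mean of DMSO wells on each plate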). As to conditions: circadian reporter cells, at 7 µM, actives lie on both sides.
[7] abbreviates: stronger effect = lower value, cell number ratio, induced over uninduced.
Where [8] appears, read: measured here: relative caspase fold change +Dox/-Dox.
Where [9] appears, read: measured here: total cells with miR-34 induction, stronger effect = lower value.
Where [10] appears, read: measured here: total cells without miR-34 induction.

“And” between values parts separate entries of the source, which are not always exact repeats. Equal entries are not always repeated. The source made the active and inactive calls.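 The calls were made as follows, unless noted: active = compounds whose cell count with miR-34 switched on is under 0.7 times the count with it off; inactive = the rest.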

Consider `CCC(=O)NC1Cc2ccccc2C(c2ccccc2)C1` (stereo not drawn), for which the remaining activity – broadly, the signal under treatment as a percentage of the control signal – in test [1] is 124% (inactive). Besides, the fold change is 1.02 (inactive) in test [2] (setting [7]) and 1.01 in test [2] (setting [8]). The values for the cell count in test [2] (setting [9]) and in test [2] (setting [10]) were 8500 and 8340, respectively. For the same molecule, in test [3], the z-score was 0.46 (inactive).

In the case of `CC(=O)NC1=NN(C(C)=O)C(C)(c2ccccc2)S1` (stereo not drawn), the remaining activity in test [1] was 109% (inactive). The fold change in test [2] (setting [7]) was 1.17 (inactive); in test [2] (setting [8]), 2.25. Also, the cell count turned out to be 1640 in test [2] (setting [9]) and 1400 in test [2] (setting [10]). Also, the z-score in test [3] is -0.275 (inactive).

Regarding `C[C@@H]1C(=O)OC2[C@H](O)C34[C@H]5C[C@@H](C(C)(C)C)[C@]36[C@@H](OC(=O)[C@@H]6O)O[C@@]4(C(=O)O5)[C@]21O` (stereo partly drawn), in test [1], the remaining activity was 112% (inactive). In addition, the fold change in test [2] (setting [7]) is 0.923 (inactive); in test [2] (setting [8]), 0.53. Also, the cell count amounted to 8430 in test [2] (setting [9]) and 9140 in test [2] (setting [10]). The z-score in test [3] was -0.225 (inactive).

`NS(=O)(=O)c1nn2cc(-c3ccccc3)nc2s1`: the remaining activity in test [1] is 99.1% (inactive). The fold change is 1.09 (inactive) in test [2] (setting [7]) and 0.795 in test [2] (setting [8]). Further, the cell count amounted to 4960 in test [2] (setting [9]) and 4530 in test [2] (setting [10]). Besides, the z-score in test [3] is -0.585 (inactive).

As to `CN1Cc2c(C(=O)OC(C)(C)C)ncn2-c2ccsc2C1=O`, the remaining activity in test [1] was 105% (inactive). In addition, the fold change in test [2] (setting [7]) was 0.89 (inactive); in test [2] (setting [8]) it was 1.34. In addition, the cell count was determined as 7080 in test [2] (setting [9]) and 7950 in test [2] (setting [10]). In test [3], the z-score was 0.15 (inactive).

Turning to `CC1c2ccccc2CN1CC1=NCCN1` (stereo not drawn), in test [1], the remaining activity was 111% (inactive). Besides, the fold change in test [2] (setting [7]) was 0.985 (inactive); in test [2] (setting [8]), 0.732. For the same molecule, the cell count in test [2] (setting [9]) worked out at 8400; in test [2] (setting [10]) it was 8530. Further, the z-score in test [3] is -0.515 (inactive).

In the case of `CCn1c(=O)n(C2=C(CO)CN(CC3CCCCCCC3)CC2)c2ccccc21`, in test [1], the remaining activity is 102% (inactive). The fold change in test [2] (setting [7]) was 0.951 (inactive); in test [2] (setting [8]) it was 1.46. The cell count in test [2] (setting [9]) was 7150; in test [2] (setting [10]), 7510. The z-score in test [3] is -0.665 (inactive).

Consider `COc1ccc(-c2nc(C(=O)N3CCN(C)CC3)sc2-c2ccc(OC)cc2)cc1`, for which the remaining activity in test [1] is 116% (inactive). Also, the fold change was 0.946 (inactive) and 0.989 (inactive) in test [2] (setting [7]); 2.48 and 0.892 in test [2] (setting [8]). Besides, the cell count in test [2] (setting [9]) is 5370 and 9040; in test [2] (setting [10]), 5680 and 9140. In addition, the z-score in test [3] is -0.66 (inactive).

For the molecule `O=C(O)COc1cccc(-c2ocnc2-c2nc(-c3ccccc3)c(-c3ccccc3)o2)c1`, in test [1], the remaining activity was 118% (inactive). Moreover, the fold change in test [2] (setting [7]) was 0.961 (inactive); in test [2] (setting [8]), 0.827. The results for the cell count in test [2] (setting [9]) and in test [2] (setting [10]) were 8540 and 8890, respectively. Also, the z-score in test [3] was 0.465 (inactive).

`C/C(=N\NC(=O)[C@@H]1C(=O)NC[C@H]1c1ccccc1)c1cccc(Br)c1`: the remaining activity in test [1] was 103% (inactive). The fold change in test [2] (setting [7]) was 0.887 (inactive); in test [2] (setting [8]), 1.69. For the same molecule, the cell count is 8430 in test [2] (setting [9]) and 9510 in test [2] (setting [10]). Moreover, in test [3], the z-score was 0.375 (inactive).

Regarding `O=C1NN(C(=O)Nc2ccc(Br)cc2)[C@@H](c2ccccc2)[C@@H]1c1ccccc1`, the remaining activity in test [1] was 127% (inactive). Also, the fold change in test [2] (setting [7]) was 0.887 (inactive); in test [2] (setting [8]) it was 0.737. Further, the values for the cell count in test [2] (setting [9]) and in test [2] (setting [10]) were 9100 and 10300, respectively. Besides, the z-score in test [3] is 0.225 (inactive).

For the molecule `CC(=O)N(O)[C@@H]1c2cc(C#N)ccc2OC(C)(C)[C@H]1O`, the remaining activity in test [1] is 89.1% (inactive). The fold change in test [2] (setting [7]) was 0.882 (inactive); in test [2] (setting [8]) it was 2.17. In addition, the cell count in test [2] (setting [9]) stood at 8800; in test [2] (setting [10]), 9980. Further, the z-score in test [3] was 0.655 (inactive).

Take `Clc1ccc(CCCOCCCN2CCCCC2)cc1`: in test [1], the remaining activity was 105% (inactive). The fold change in test [2] (setting [7]) is 0.895 (inactive); in test [2] (setting [8]) it was 1.39. Further, the cell count was 7600 in test [2] (setting [9]) and 8480 in test [2] (setting [10]). Further, in test [3], the z-score is -0.64 (inactive).

As for `O=C(Nc1ccc([N+](=O)[O-])cc1O)Nc1ccccc1Br`, the remaining activity in test [1] is 105% (inactive). The fold change in test [2] (setting [7]) is 1.13 (inactive) and 1.09 (inactive); in test [2] (setting [8]), 1.05 and 1.85. Besides, the cell count in test [2] (setting [9]) was 5450 and 2460; in test [2] (setting [10]), 4830 and 2250. For the same molecule, the z-score in test [3] was -0.58 (inactive).

On to `CC(C)[C@H](CO)Nc1nc(Nc2cc(N)cc(Cl)c2)c2ncn(C(C)C)c2n1`, for which, in test [4], the parasite load remaining was 38.5% (inactive). The viability (in general, a read-out of living cells in per cent, often relative to untreated cells) in test [4] stood at 101%. Moreover, in test [1], the remaining activity was 103% (inactive). In addition, the fold change in test [2] (setting [7]) was 1.06 (inactive); in test [2] (setting [8]), 1.14. Further, the cell count was 1230 in test [2] (setting [9]) and 1160 in test [2] (setting [10]). In test [3], the z-score was -0.555 (inactive).

Turning to `COC(=O)/C=C/c1cc(O)ccc1O`, the survival in test [5] was 85.3 (inactive). Besides, the remaining activity in test [1] is 98.4% (inactive). Besides, the fold change is 0.869 (inactive) in test [2] (setting [7]) and 0.871 in test [2] (setting [8]). The cell count in test [2] (setting [9]) is 8110; in test [2] (setting [10]) it was 9340. The z-score in test [3] was -1.21 (inactive).

For `COc1ccc(CN2C(=O)C(=O)c3cc(OC(F)(F)F)ccc32)cc1`, the remaining activity in test [1] is 114% (inactive). Also, the fold change in test [2] (setting [7]) is 0.793 (inactive); in test [2] (setting [8]), 1.39. The results for the cell count in test [2] (setting [9]) and in test [2] (setting [10]) were 1960 and 2480, respectively. For the same molecule, the z-score in test [3] was -1.04 (inactive).

`CC(C)SC(=N)N`: in test [1], the remaining activity is 92% (inactive). For the same molecule, the fold change is 0.945 (inactive) and 0.931 (inactive) in test [2] (setting [7]); 0.992 and 1.03 in test [2] (setting [8]). The cell count in test [2] (setting [9]) was 5980 and 8810; in test [2] (setting [10]) it was 6320 and 9460. For the same molecule, the z-score in test [3] was 0.865 (inactive).

In the case of `O=C(OCCN1CCCCC1)c1c[nH]c2ccccc12`, the period change in test [6] was -0.005 h (inactive). In test [1], the remaining activity is 82.2% (inactive). For the same molecule, the fold change in test [2] (setting [7]) is 0.911 (inactive); in test [2] (setting [8]), 0.811. Besides, the cell count in test [2] (setting [9]) was 9250; in test [2] (setting [10]) it was 10200. Further, the z-score in test [3] was 0.69 (inactive).
